10 molecules from PubChem BioAssay (NCI) can be followed below.

What all share (experiment): NCI-60 one-dose screen, 48 h (100 = growth as untreated, 0 = no growth, -100 = all killed)
Common to all, as to conditions: 10 µM unless noted

Assay [1] relates to NCI/ADR-RES ovarian.
Assay [2] relates to T-47D breast.
The test system of assay [3] is BT-549 breast.
Assay [4] has as its system MDA-MB-435 melanoma.
For assay [5], the system named is SW-620 colon.
Assay [6] concerns MCF7 breast.
Assay [7] relates to HCT-116 colon.
Assay [8] concerns KM12 colon.
Assay [9] concerns HCC-2998 colon.

This is part of a sample that, as a whole, favours compounds with a hit. Of some 83,000 tested, about 20% had one in any assay.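 A percent growth of 40 corresponds to 60% growth inhibition; 0 means no net growth; -100 means all cells died. Active threshold: below 10.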 A number with no mark means an inactive call. Active and inactive are the calls of the source.

On to `C[CH2][Sn]([Cl])([Cl])[CH2]C.Oc1ccccc1C=NCCN=Cc1ccccc1O`, for which the growth in assay [1] is 106%; in assay [2] it was 90%; in assay [3], 117%; in assay [4] it was 108%; in assay [5], 99.7%; in [6], 131%. The growth was 112% in assay [7] and 106% in assay [8].
With `CC(C)=CC1C(C(=O)OCc2cccc(Oc3ccccc3)c2)C1(C)C` (stereo not drawn), the growth in [1] is 95%; in [2], 81.5%; in assay [3], 100%; in assay [4], 91.9%; in assay [5], 94.8%; in assay [7], 84.8%. Besides, the growth in assay [9] is 94.5%; in [8], 97.3%.
Regarding `COc1cccc(C=NC(Cc2cnc[nH]2)C(=O)O)c1O` (stereo not drawn), the growth is 98.4% in assay [1]; 108% in assay [2]; 91.1% in assay [3]; 84.2% in assay [4]; 102% in [5]; 93.4% in assay [6]. For the same molecule, the growth was 97.8% in [7] and 104% in assay [8].
As for `COc1cc(C=Nc2cc(Cl)cc(Cl)c2)ccc1N(CCCl)CCCl`, the growth in assay [1] was 85.2%; in assay [2] it was 95.4%; in [3], 85.4%; in [4], 95.5%; in assay [5], 75.5%; in assay [6], 84.2%. The growth in assay [7] was 90.4%; in assay [8], 51.1%.
For the molecule `C=CC[n+]1ccc(-c2cc[n+](CC=C)cc2)cc1`, the growth was 111% in assay [1]; 82.1% in [2]; 109% in assay [3]; 104% in assay [4]; 114% in [5]; 89.7% in assay [6]. Besides, the growth in [7] is 98.5%; in [9], 95.4%; in assay [8], 65.3%.
With `O=C(Nc1ccc([N+](=O)[O-])cc1)C(Cl)(Cl)Cl`, the growth in [1] is 99.6%; in assay [2], 80.7%; in assay [3] it was 91.6%; in assay [4], 104%; in assay [5] it was 105%; in [6], 85.9%. In addition, the growth in [7] was 91.1%; in assay [8], 97.1%.
As for `C[C@]12C[C@@H](CO)[C@H](O)C[C@@H]1CC[C@@H]1[C@@H]2CC[C@]2(C)[C@@H](O)CC[C@@H]12`, the growth in assay [1] is 99.6%; in [2] it was 104%; in assay [3], 78.9%; in assay [4] it was 105%; in [5], 101%; in assay [6], 121%. Further, the growth in [7] was 103%; in [9], 97.9%; in [8], 101%.
For `NC(=O)C(Br)c1ccccc1` (stereo not drawn), the growth was 105% in [1]; 95.3% in assay [2]; 77.6% in [3]; 94.1% in assay [4]; 117% in assay [5]; 82.8% in assay [7]. Further, the growth in assay [9] is 96.4%; in [8] it was 96.9%.
With `N#Cc1c(Br)n(C2OC(CO)C(O)C2O)c2ncnc(N)c12` (stereo not drawn), the growth in [1] was 52.9%; in assay [2] it was 9.15% (active); in assay [3] it was 73.5%; in assay [4], 51.4%; in [5], 30.5%; in assay [6] it was 3.47% (active). The growth in assay [7] is 40.3%; in [9], 83.7%; in [8], 34%.
As to `CC[C@H](C)[C@@H]1OC(=O)C(C)(C)[C@H](O)[C@H](Cc2ccccc2)OC(=O)[C@H](C(C)C)OC(=O)[C@@H](NC(=O)c2cccc(NC=O)c2O)[C@@H](C)OC1=O`, the growth in [1] was 53.4%; in [2] it was 33.2%; in assay [3], 53.8%; in assay [4], 53.2%; in assay [5], 60.8%; in [6] it was 40%. For the same molecule, the growth in assay [7] was 36.5%; in assay [8], 53.5%.
